This is one part of a sample in which hits are shown more often than they occur.
Shiga inhibitor – A qHTS for Small Molecule Inhibitors of Shiga Toxin; Vero cells, Shiga toxin protein synthesis inhibition reporter; inhibition, % at 38.7 µM; hit rate 9.2% among 290,000; AID 2315, 2010; in the data active = inhibition mostly above about 28%, no sharp cut-off; inactive = mostly below about 43%
LASV entry inh – qHTS for Inhibitors of binding or entry into cells for Lassa Virus; Lassa virus pseudotype entry inhibition, cell reporter; Potency, µM (highest dose often 37.9 µM), actives largely listed as inhibitors; hit rate 1.2% among 300,000; AID 540256, 2011; calls by dose curve; tested in HEK293 cells; also: nearly all actives have a fitted effect of over 50% in size
CHX counter – Cycloheximide Counterscreen for Small Molecule Inhibitors of Shiga Toxin; max response, %; cell reporter, cycloheximide protein synthesis inhibition counterscreen; hit rate 12% among 300,000; in the data active = max response mostly above about 13%, no sharp cut-off; inactive = mostly below about 14%; also: read at 38.3 µM for the half of the compounds with a filed dose
VACV Venus inh – qHTS for Stage-Specific Inhibitors of Vaccinia Orthopoxvirus: Venus Reporter Primary qHTS; Potency, µM (highest dose often 36.5 µM), usual class: inhibitors; hit rate 0.46% among 330,000; Vaccinia virus Venus reporter expression, fluorescence; AID 720580, 2013; calls by dose curve; tested in A549 cells; also: nearly all actives have a fitted effect of over 30% in size
Marburg entry inh – qHTS for inhibitors of binding or entry into cells for Marburg Virus. Marburg virus pseudotyped entry inhibition, cell reporter. Potency, µM (series often up to 37.8 µM), most hits filed as inhibitors. hit rate 1.8% among 300,000. AID 540276, 2011; calls by dose curve; tested in HEK293 cells
VACV mCherry inh – qHTS for Stage-Specific Inhibitors of Vaccinia Orthopoxvirus: mCherry Reporter Primary qHTS; Vaccinia virus mCherry reporter infection, fluorescence; Potency, µM (top dose mostly 36.5 µM), hits mostly inhibitors; hit rate 0.63% among 310,000; calls by dose curve; tested in A549 cells; also: nearly all actives have a fitted effect of over 35% in size
Numbers stand for hits; . = inactive; ? = inconclusive; / = not tested or not shown; + = active, no number; ! = not confirmed by another sample.

SMILES	Shiga inhibitor	LASV entry inh	CHX counter	VACV Venus inh	Marburg entry inh	VACV mCherry inh
COc1cc(N=c2ssnc2Cl)c(OC)cc1Cl	.	?	.	?	16µM	?
O=C(Nc1cccc(F)c1)c1ccccc1	79	.	38	/	.	/
Cc1cc(-c2ccccc2)nc(N2CCC(C(=O)NCc3ccccc3Cl)CC2)n1	54	/	27	/	/	/
CN(C)C(CNc1ncnc2sccc12)c1cccs1 (stereo not drawn)	.	/	.	/	/	/
CCc1nc2ccc(C(=O)N(C)C(C)C)cn2c1N(CC)Cc1cccc(Br)c1	/	/	/	.	/	.
Fc1ccc(NC(=S)N2CCc3ccccc3C2)c(F)c1	67	.	32	.	.	.
Cc1occc1C(=O)N/N=C/C=C/c1ccc(N(C)C)cc1	79	/	53	/	/	/
Cc1cc(Br)ccc1NC(=O)c1ccco1	/	?	.	.	.	.
CCOC(=O)N1CCN(S(=O)(=O)c2ccc(OC)c(Br)c2)CC1	/	/	.	/	/	/
Cn1cc(Cl)c(C(=O)Nc2nc3ccc([N+](=O)[O-])cc3s2)n1	.	?	.	.	.	.
CN(Cc1ccccc1)c1oc(-c2ccco2)nc1C#N	.	.	.	.	.	/
CCOc1ccc(OCc2cccc(C(=O)N3CCCC3)c2)cc1	139	?	87	.	?	.
COc1cc(CNc2ccc(N3CCCC3)cc2)cc(Cl)c1OC	.	?	.	.	?	.
COc1ccccc1NC(=O)C1=C(C)Nc2c(C(=O)Nc3ccc(C)cc3)cnn2C1c1cccc(OC)c1OC (stereo not drawn)	/	.	/	.	/	.
COCCCNC(=S)Nc1ccc(N2CCCCC2)cc1	84	.	.	.	?	.
COc1ccc(/C=N/NC(=O)C(=O)Nc2ccccn2)cc1OC	.	.	.	.	.	/
COC(=O)C(O)(c1ccc(NC(=S)NC(=O)c2ccc(Cl)cc2Cl)cc1)C(F)(F)F (stereo not drawn)	.	?	.	.	.	.
c1ccc(CSc2ncccn2)cc1	.	.	19	.	?	.
COc1ccc(OC)c(NC(=O)c2cc(-c3c(C)cc(C)cc3O)n[nH]2)c1	.	/	.	/	/	/
COc1cc([N+](=O)[O-])ccc1NC(=S)NNC(=O)c1ccc2c(c1)OCO2	.	/	.	/	/	/
Cc1ccccc1C1c2[nH]c3ccccc3c2C[C@H]2C(=O)N(C3CCN(Cc4ccccc4)CC3)CC(=O)N12 (stereo partly drawn)	.	/	.	/	/	/
O=C(NCc1ccco1)c1ccc2nc3sc4c(c3c(=O)n2c1)CCCC4	99	/	60	/	.	/
O=C(CNC(=O)c1ccc(Cl)cc1Cl)OCC(=O)c1ccc2c(c1)OCCO2	73	.	31	.	.	.
COc1cc2c(cc1OC)CN(C(=O)c1cc(COc3ccccc3SC)on1)CC2	/	/	/	.	/	?
CCC(=O)Oc1ccc(-c2cnc3ccccc3n2)cc1	.	?	32	.	?	?
SMILES	Shiga inhibitor	LASV entry inh	CHX counter	VACV Venus inh	Marburg entry inh	VACV mCherry inh
Cc1cc(C)c(OCC(=O)Nc2nc3ccccc3[nH]2)c(C)c1	.	/	.	/	/	/
CCOc1cc(C(=O)NCc2ccco2)cc(OCC)c1OCC	.	/	.	/	/	/
COc1ccc(/C=C/C(=O)NCCc2nc3ccccc3[nH]2)cc1	.	.	15.7	.	.	.
O=C(O)CCC(=O)N(Cc1ccco1)C1CC(=O)N(c2ccccc2)C1=O (stereo not drawn)	.	.	.	.	.	.
CCOC(=O)c1ccc2nc(NC(C)=O)sc2c1	.	?	48	.	?	.
CCSc1ncc(/C=N/Nc2ccc(F)cc2)n1C	52	.	30	.	.	/
CC1CCN(CC(=O)N2CCCc3c2c(=O)oc2ccc(OCc4ccccc4)cc32)CC1	.	0.63µM!	.	.	7.1µM	.
Cc1nc2ccccc2nc(=O)c1NNc1ccccc1	23	.	20	.	?	.
CCOC(=O)C1CN(S(=O)(=O)c2cccs2)c2ccc(CC(=O)OC)cc2O1 (stereo not drawn)	.	.	.	.	?	.
CCC(=O)Nc1ccc(-c2nnc(SCC(=O)NC[C@H]3CCCO3)n2C)cc1	/	/	/	/	.	/
COc1ccc(-c2nsc3c(SCc4ccccc4)ncnc23)cc1	+	.	20	.	.	.
O=C1CN(S(=O)(=O)c2ccc(F)cc2)CCN1	/	.	/	.	.	.

Bioassay records (PubChem)
